SmPrx2 inh – inhibitors of Schistosoma mansoni peroxiredoxin 2. S. mansoni Prx2 activity coupled to TGR/GSH (TGR is thioredoxin glutathione reductase), NADPH fluorescence loss, qHTS. Potency, µM. hit rate 0.07% among 65,000
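Prx2 activity was followed as the loss of NADPH fluorescence (ex 365/em 450 nm), read every 30 sec for 8 min after H2O2 start. The enzyme mix (50 nM Prx2, 25 nM TGR, GSH, NADPH; pH 7.4 phosphate buffer) was incubated with compound for 15 min at room temperature first.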
AmpC inh no det – AmpC beta-lactamase inhibition, detergent-free assay. Potency, µM (highest dose often 28.7 µM), for inactives: top-dose activity change, negative = inhibition. AmpC nitrocefin hydrolysis, absorbance 480 nm, no detergent. AID 585. hit rate 1.8% among 71,000; further: % of control where 0% means no effect
Target sequence (P00811 whole entry, looked up): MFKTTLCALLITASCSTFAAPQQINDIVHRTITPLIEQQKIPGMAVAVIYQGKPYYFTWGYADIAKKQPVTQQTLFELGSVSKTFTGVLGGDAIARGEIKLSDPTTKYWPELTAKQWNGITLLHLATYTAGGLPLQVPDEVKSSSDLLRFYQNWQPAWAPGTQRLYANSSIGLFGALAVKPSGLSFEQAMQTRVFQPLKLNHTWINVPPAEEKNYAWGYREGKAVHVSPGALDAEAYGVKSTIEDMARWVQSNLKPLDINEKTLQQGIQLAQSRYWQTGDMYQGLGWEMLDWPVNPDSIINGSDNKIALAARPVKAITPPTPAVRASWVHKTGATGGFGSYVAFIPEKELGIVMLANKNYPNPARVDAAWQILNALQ
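AmpC, 20 mM phosphate pH 7.0; 15 min cpd preinc, RT; start with nitrocefin (800 uM stock); A480 kinetic read, 20 s intervals, 4 min. No-enzyme wells = negative control.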
Anthrax LT inh – blocks cellular internalization of anthrax lethal toxin. Cells, anthrax lethal toxin internalization, FRET ratio (460/530). Potency, µM (highest dose often 40 µM), for inactives: at the highest dose activity change, negative = inhibition, usual class: inhibitors. hit rate 0.67% among 70,000; further: on the % scale 0 is the no-effect control and ±100 the full control effect; nearly all actives have a fitted effect of over 50% in size
AmpC inh det – AmpC beta-lactamase inhibition, detergent assay | purified AmpC, nitrocefin hydrolysis with detergent | Potency, µM (series often up to 28.7 µM), inactives show at the top dose activity change, negative = inhibition | hit rate 0.09% among 71,000; active means well fitted curve in the direction sought with a large enough effect; inconclusive means small, poorly fitted or top-dose-only effect; further: on the % scale 0 is the no-effect control and ±100 the full control effect
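E. coli AmpC (5.3 nM) in 20 mM phosphate pH 7.0 with 0.01% Triton X-100, preincubated 15 min RT with compound; nitrocefin (2 uL of 800 uM stock) hydrolysis followed by 480 nm absorbance every 20 s over 4 min.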
* = called active by the depositor; ? = inconclusive; nt = no result given; ! = not active in a repeat; [ ] = another dose, or the depositor's remark. Compounds with a hit are over-represented: about 2.4% of the library has one in this group of screens. Unless noted, the call rests on the fitted dose curve. Potency means the concentration at half of the fitted maximal effect.

SMILES	SmPrx2 inh	AmpC inh no det	Anthrax LT inh	AmpC inh det
Cc1ccc2nc(NC(=O)C3CCCN(S(=O)(=O)c4cnc[nH]4)C3)sc2c1 (centres undefined)	>57	2%	?	3%
O=C(NCCC1=CCCCC1)C1CCN(S(=O)(=O)c2cccs2)CC1	>57	9%	9%	10%
Cc1noc(C)c1-c1cc(NCc2ccccc2)ncn1	>57	19%	10%	8%
COc1ccc(-c2nc(CSCC(=O)N3CCN(c4cccc(C)c4)C(C)C3)c(C)o2)cc1OC (centres undefined)	>57	152%	10µM*	10%
O=c1cccc2n1C[C@H]1C[C@@H]2CN(CCO)C1	>57	10%	0%	-2%
CCCCCC[C@H]1C(=O)O[C@@H](C)[C@H](NC(=O)c2cccc(NC=O)c2O)C(=O)O[C@@H](C)[C@@H]1OC(=O)CC(C)C	>57	4%	?	-3%
C=CCOC(=O)C(C(C)=O)C(NC(=O)OC)c1cccc(F)c1 (centres undefined)	nt	nt	-10%[8 µM]	nt
COc1cc(C2CC(=O)N3CN(Cc4ccco4)CSC3=C2C#N)ccc1OCc1ccccc1 (centres undefined)	>57	4µM*[single pt active]	?	9%
C[C@H](Cc1ccc(O)c(O)c1)[C@@H](C)Cc1ccc(O)c(O)c1	>57	-24%	16µM*!	-5%
Cn1c(=O)oc2cc(S(=O)(=O)N3CCC(C(=O)NCC4COc5ccccc5O4)CC3)ccc21 (centres undefined)	>57	4µM*[single pt active]	-12%	12%
CCN1CCN(c2cc(C)c3cc(NC(=O)c4ccc5c(c4)OCO5)ccc3n2)CC1	>57	60%	10µM*	11%
CC(C)CC(=O)Nc1c2c(nn1-c1ccc(F)cc1)CSC2	>57	4µM*[single pt active]	1%	13%
COc1cccc(NC(=O)c2nnn(CCc3ccccc3)c2N)c1	>57	4µM*[single pt active]	?	9%
CC(=O)Oc1ccc2cc(-c3nc4ccccc4n3C)c(=O)oc2c1	18*	24%	?	4%
CC[N+](CC)(CC)CCOc1cccc(OCC[N+](CC)(CC)CC)c1OCC[N+](CC)(CC)CC	?	13µM*!	-4%[3.58 µM]	-5%[12.8 µM]
CC(C)[C@H](NC(=O)OC(C)(C)C)c1nnc(S(=O)(=O)Cc2c(F)cccc2Cl)o1	>57	1.3µM*	nt	0.79µM*
O=C(CC1Oc2ccccc2NC1=O)NCc1ccccc1 (centres undefined)	>57	-3%	-10%	5%
CN1CCN(CCCN2c3ccccc3Sc3ccc(Cl)cc32)CC1	>57	61%[12.8 µM]	25µM*	-2%[12.8 µM]
Cc1ccc(S(=O)(=O)C2(C(=O)Nc3ccc4c(c3)OCO4)CC2)cc1	>57	4µM*[single pt active]	-7%	22%
Cc1ccc(C2CC(=O)N3CN(c4ccc(Br)cc4)CSC3=C2C#N)o1 (centres undefined)	>57	13µM*[single pt active]	?	-6%
COc1cc(OC)c(C2CC(=O)N3CN(C)CSC3=C2C#N)cc1OC (centres undefined)	>57	4µM*[single pt active]	-23%	9%
N#CC1=C2SCN(Cc3ccco3)CN2C(=O)CC1c1c(F)cccc1Cl (centres undefined)	>57	4µM*[single pt active]	-11%	10%
COc1ccc(OCC(O)CN2CCCCC2)cc1 (centres undefined)	>57	4µM*[single pt active]	-9%	11%
O=C(NCCN1CCCC1)C1(S(=O)(=O)c2ccc(Cl)cc2)CC1	>57	-4%	-1%	-4%
COCC(=O)N1CCC[C@@]2(CCN(Cc3nccs3)C2)C1	>57	29%	-1%	-2%
SMILES	SmPrx2 inh	AmpC inh no det	Anthrax LT inh	AmpC inh det
COc1ccc(-c2nc(CS(=O)CC(=O)NCc3ccc4c(c3)OCO4)c(C)o2)cc1 (centres undefined)	>57	96%	-5%	14%
Cn1c(Cn2c(=O)sc3ccccc32)nnc1SCC(=O)Nc1ccc(F)cc1	>57	4µM*[single pt active]	-6%	10%
COc1ccc(-c2noc(-c3ccc(Br)o3)n2)cc1OC	>57	9%	?	-2%
C[C@@H]1O[C@@H](n2cc(F)c(=O)[nH]c2=O)[C@H](O)[C@@H]1O	>57	9%	?	-4%
O=c1cc(N2CCCC2)[nH]c(=O)n1-c1ccc(Cl)cc1	>57	-12%	-7%	-3%
CCOC(=O)C1CCN(c2c(N3CCCC(C(=O)OCC)C3)c(=O)c2=O)CC1 (centres undefined)	>57	15%	?	4%
CCOc1ccc(N(CC(=O)NC2CCCCC2)S(=O)(=O)c2c(C)noc2C)cc1	>57	14%	-3%	6%

From PubChem
